Results filed as inconclusive are left out. Calls of active or inactive are those of the source. Calls come from the whole dose curve; as a rule, active = well fitted curve in either direction with a large enough effect (not every such curve was filed as active); inconclusive = small, poorly fitted or top-dose-only effect, or another doubt; inactive = flat fitted curve, though single readings scatter.
% is set by controls: 0 for no effect and ±100 for the full control effect.

One experiment can be described thus: AP1 Signaling Pathway (AID 357). Particulars: ME-180 AP-1-bla reporter, EGF-induced, beta-lactamase ratio, 5 h; at 17.2 µM (top of the series) unless noted. The procedure, abridged: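 ME-180 cells with beta-lactamase reporter under AP-1 response element, stimulated with EC50 EGF; compounds tested in titration series, 5 h at 37 °C. CCF4 substrate added 2.5 h at room temperature; 460/530 nm emission ratio gave %activity and AC50.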
For `Cn1c(=O)c2c(nc(NCc3ccc4c(c3)OCO4)n2Cc2ccccc2Cl)n(C)c1=O`, the activity change, negative = inhibition was -22.3% (inactive).

As for `CCN(CC)CCn1c(O)c(N=O)c2ccccc21`, the activity change, negative = inhibition is 90.5% [activator] (active).

As to `Cc1cc(C)cc(CC2CC(=O)N(c3cc(C)on3)C2=O)c1` (stereo not drawn), the activity change, negative = inhibition was -8.62% (inactive).

In the case of `CCC(C)Nc1nc(OC)nc(N(C)C#N)n1` (stereo not drawn), the activity change, negative = inhibition is 12.2% (inactive).

As for `CCc1ccccc1NC(=O)CSC1=C(C#N)C(c2ccc(O)c(OC)c2)C2=C(CCCC2=O)N1` (stereo not drawn), the activity change, negative = inhibition was -4.47% (inactive).

Take `Cc1cc(C)n(Cc2ccc(C(=O)NCCC3=CCCCC3)o2)n1`: the activity change, negative = inhibition is -15.1% (inactive).

As to `COc1ccc[nH]c1=O`, the activity change, negative = inhibition was 14.3% (inactive).

With `O=C(O)C1CC(=O)N(Cc2cccs2)C1` (stereo not drawn), the activity change, negative = inhibition is -0.708% (inactive).

`C=CCOC(=O)C1=C(C)OC(N)=C(C#N)C1c1ccoc1` (stereo not drawn): the activity change, negative = inhibition is 21.2% (inactive).

Turning to `CCOc1ccc(S(=O)(=O)N(C)C)cc1-c1nc2c(C(C)(C)C)nn(C)c2c(=O)[nH]1`, the activity change, negative = inhibition was 5.08% (inactive).

Consider `CC(C)=CCC(C)(C)CNC(=O)NC1CCCCC1`, for which the activity change, negative = inhibition is -8.2% (inactive).

`CCOc1cccc(-c2nnc3sc(COc4ccccc4)nn23)c1`: the activity change, negative = inhibition is -3.24% (inactive).

In the case of `O=C1OC(Nc2ccc(Br)cn2)c2ccccc21` (stereo not drawn), the activity change, negative = inhibition is 12.2% (inactive).

For the molecule `COc1cccc(C2/C(=C(/O)c3ccc(C)cc3)C(=O)C(=O)N2Cc2ccco2)c1` (stereo not drawn), the activity change, negative = inhibition is 2.99% (inactive).

For `c1coc(-c2nnc3sc(C4CCCCC4)nn23)c1`, the activity change, negative = inhibition is -14.7% (inactive).

As for `CC(=O)NCCCCCCNC(C)=O`, the activity change, negative = inhibition is 10.3% (inactive).

`Cc1c(/C(O)=C2\C(=O)C(=O)N(CCN(C)C)C2c2cccnc2)cnn1-c1ccccc1` (stereo not drawn): the activity change, negative = inhibition is 1.75% (inactive).

As for `COc1ccc(C(=O)NCCCCCC(=O)O)cc1OC`, the activity change, negative = inhibition is 5.18% (inactive).

As for `c1ccc(-n2c(Cc3cccnc3)nc3cnccc32)cc1`, the activity change, negative = inhibition is -10.4% (inactive).

Regarding `C=CCN(C(=O)CCC(=O)O)C1CC(=O)N(c2ccc(OCCC)cc2)C1=O` (stereo not drawn), the activity change, negative = inhibition is 3.6% (inactive).

With `N#CCc1nc2c3c4c(sc3ncn2n1)CCCC4`, the activity change, negative = inhibition was -0.68% (inactive).

For the molecule `COC(=O)C(NC(C)=O)(Nc1nc2c(s1)CCCC2)C(F)(F)F` (stereo not drawn), the activity change, negative = inhibition is 1.18% (inactive).

Turning to `Cc1ccc2[nH]c3c(c2c1)CN(C(=O)CN1CC(C)OC(C)C1)CC3` (stereo not drawn), the activity change, negative = inhibition is -2.87% (inactive).

With `CC(NC(=O)OCc1ccccc1)C(=O)OCN1C(=O)c2ccccc2C1=O` (stereo not drawn), the activity change, negative = inhibition was -1.4% (inactive).

`CN(C)c1nc2n(c(=O)n1)C(C#N)CS2` (stereo not drawn): the activity change, negative = inhibition was -5.05% (inactive).

For the molecule `CNc1oc(-c2ccc(Cl)cc2)nc1C#N`, the activity change, negative = inhibition is -1.98% (inactive).

For `CCOC(=O)N1CCN(/C=C(\C#N)c2nc3ccccc3s2)CC1`, the activity change, negative = inhibition was -15.9% (inactive).

`Cc1nnc2n(Cc3ccccc3)c(=O)c3c4c(sc3n12)COC(C(C)C)C4` (stereo not drawn): the activity change, negative = inhibition was 10.6% (inactive).

With `COC(=O)c1c(C)noc1-c1cc(C)on1`, the activity change, negative = inhibition is 10.7% (inactive).

As for `CCOc1ccc(/C(O)=C2/C(=O)C(=O)N(c3nc(C)c(C)s3)C2c2ccco2)cc1` (stereo not drawn), the activity change, negative = inhibition was -13.5% (inactive).

For `COC(=O)NC(Nc1sc2c(c1C(N)=O)CCCC2)(C(=O)OC)C(F)(F)F` (stereo not drawn), the activity change, negative = inhibition is 2.66% (inactive).

Turning to `CC(C)(C)c1ccc(O)c(N)c1`, the activity change, negative = inhibition is 3.38% (inactive).

Take `COC(=O)C(NC(=O)c1ccco1)(Nc1nc(C)cs1)C(F)(F)F` (stereo not drawn): the activity change, negative = inhibition is -3.01% (inactive).

Consider `COc1ccc(C2=Nn3c(nnc3-c3ccccn3)SC2)cc1`, for which the activity change, negative = inhibition was -4.44% (inactive).

On to `COCCNc1oc(-c2ccc(C)cc2)nc1C#N`, for which the activity change, negative = inhibition is -6.25% (inactive).

Turning to `CCOC(=O)Cc1nnc(Nc2cccc(O)c2)c2ccccc12`, the activity change, negative = inhibition was -12.7% (inactive).

Take `CCOC(=O)c1cc(C)n(Cc2cccc(OC)c2OC)c1C`: the activity change, negative = inhibition was -16.9% (inactive).

For `CC(=N\O)/C(CN(C)C)=N/O`, the activity change, negative = inhibition was -9.85% (inactive).

As for `O=C(c1ccc(-n2cnnn2)cc1)N1CCOCC1`, the activity change, negative = inhibition was 10.3% (inactive).

A short description of another experiment: NFAT Signaling Pathway (AID 444).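 Note: carbachol stimulus at about its EC50 of 1 µM final.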 Particulars: Jurkat NFAT-bla M1, carbachol, beta-lactamase ratio, 5 h; at 17.2 µM (top of the series) unless noted. An outline of the steps:
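Jurkat cells with NFAT-driven β-lactamase reporter and co-expressed M1 receptor, stimulated with carbachol (final 1 uM, ~EC50), compound titration, 5 h at 37 °C. CCF4 loaded 1 h at RT; 460/530 nm ratio gave %activity and AC50.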
Consider `Cn1c(=O)c2c(nc(NCc3ccc4c(c3)OCO4)n2Cc2ccccc2Cl)n(C)c1=O`, for which the activity change, negative = inhibition is -8.43% (inactive).

Turning to `CCN(CC)CCn1c(O)c(N=O)c2ccccc21`, the activity change, negative = inhibition is -17.1% (inactive).

Turning to `Cc1cc(C)cc(CC2CC(=O)N(c3cc(C)on3)C2=O)c1` (stereo not drawn), the activity change, negative = inhibition was -3.65% (inactive).

Regarding `CCC(C)Nc1nc(OC)nc(N(C)C#N)n1` (stereo not drawn), the activity change, negative = inhibition was 12.5% (inactive).

With `CCc1ccccc1NC(=O)CSC1=C(C#N)C(c2ccc(O)c(OC)c2)C2=C(CCCC2=O)N1` (stereo not drawn), the activity change, negative = inhibition was 2.67% (inactive).

Regarding `Cc1cc(C)n(Cc2ccc(C(=O)NCCC3=CCCCC3)o2)n1`, the activity change, negative = inhibition was -1.94% (inactive).

Consider `COc1ccc[nH]c1=O`, for which the activity change, negative = inhibition was -4.63% (inactive).

Turning to `O=C(O)C1CC(=O)N(Cc2cccs2)C1` (stereo not drawn), the activity change, negative = inhibition is -5.3% (inactive).

Take `C=CCOC(=O)C1=C(C)OC(N)=C(C#N)C1c1ccoc1` (stereo not drawn): the activity change, negative = inhibition is -14.1% (inactive).

Consider `CCOc1ccc(S(=O)(=O)N(C)C)cc1-c1nc2c(C(C)(C)C)nn(C)c2c(=O)[nH]1`, for which the activity change, negative = inhibition was 8.6% (inactive).

Take `CC(C)=CCC(C)(C)CNC(=O)NC1CCCCC1`: the activity change, negative = inhibition was 19% (inactive).

Turning to `CCOc1cccc(-c2nnc3sc(COc4ccccc4)nn23)c1`, the activity change, negative = inhibition was 9.41% (inactive).

As for `O=C1OC(Nc2ccc(Br)cn2)c2ccccc21` (stereo not drawn), the activity change, negative = inhibition was 16.3% (inactive).

For `COc1cccc(C2/C(=C(/O)c3ccc(C)cc3)C(=O)C(=O)N2Cc2ccco2)c1` (stereo not drawn), the activity change, negative = inhibition is -8.9% (inactive).

As to `c1coc(-c2nnc3sc(C4CCCCC4)nn23)c1`, the activity change, negative = inhibition was -19.5% (inactive).

As to `CC(=O)NCCCCCCNC(C)=O`, the activity change, negative = inhibition is -0.404% (inactive).

Consider `Cc1c(/C(O)=C2\C(=O)C(=O)N(CCN(C)C)C2c2cccnc2)cnn1-c1ccccc1` (stereo not drawn), for which the activity change, negative = inhibition was 9.15% (inactive).

For the molecule `COc1ccc(C(=O)NCCCCCC(=O)O)cc1OC`, the activity change, negative = inhibition is -3.46% (inactive).

Turning to `c1ccc(-n2c(Cc3cccnc3)nc3cnccc32)cc1`, the activity change, negative = inhibition is 15.3% (inactive).

Consider `C=CCN(C(=O)CCC(=O)O)C1CC(=O)N(c2ccc(OCCC)cc2)C1=O` (stereo not drawn), for which the activity change, negative = inhibition is -2.1% (inactive).

Take `N#CCc1nc2c3c4c(sc3ncn2n1)CCCC4`: the activity change, negative = inhibition was -9.45% (inactive).

`COC(=O)C(NC(C)=O)(Nc1nc2c(s1)CCCC2)C(F)(F)F` (stereo not drawn): the activity change, negative = inhibition was -2.64% (inactive).

Turning to `Cc1ccc2[nH]c3c(c2c1)CN(C(=O)CN1CC(C)OC(C)C1)CC3` (stereo not drawn), the activity change, negative = inhibition was -2.75% (inactive).

Regarding `CC(NC(=O)OCc1ccccc1)C(=O)OCN1C(=O)c2ccccc2C1=O` (stereo not drawn), the activity change, negative = inhibition was -16.6% (inactive).

Turning to `CN(C)c1nc2n(c(=O)n1)C(C#N)CS2` (stereo not drawn), the activity change, negative = inhibition is 3.5% (inactive).

Regarding `CNc1oc(-c2ccc(Cl)cc2)nc1C#N`, the activity change, negative = inhibition is 18.3% (inactive).

Take `CCOC(=O)N1CCN(/C=C(\C#N)c2nc3ccccc3s2)CC1`: the activity change, negative = inhibition was 13.1% (inactive).

Take `Cc1nnc2n(Cc3ccccc3)c(=O)c3c4c(sc3n12)COC(C(C)C)C4` (stereo not drawn): the activity change, negative = inhibition was -9.5% (inactive).

For the molecule `COC(=O)c1c(C)noc1-c1cc(C)on1`, the activity change, negative = inhibition was 10.8% (inactive).

`CCOc1ccc(/C(O)=C2/C(=O)C(=O)N(c3nc(C)c(C)s3)C2c2ccco2)cc1` (stereo not drawn): the activity change, negative = inhibition was 20.9% (inactive).

Regarding `COC(=O)NC(Nc1sc2c(c1C(N)=O)CCCC2)(C(=O)OC)C(F)(F)F` (stereo not drawn), the activity change, negative = inhibition was 11.9% (inactive).

Regarding `CC(C)(C)c1ccc(O)c(N)c1`, the activity change, negative = inhibition is -5.9% (inactive).

With `COC(=O)C(NC(=O)c1ccco1)(Nc1nc(C)cs1)C(F)(F)F` (stereo not drawn), the activity change, negative = inhibition was 4.32% (inactive).

Regarding `COc1ccc(C2=Nn3c(nnc3-c3ccccn3)SC2)cc1`, the activity change, negative = inhibition was 2.81% (inactive).

As for `COCCNc1oc(-c2ccc(C)cc2)nc1C#N`, the activity change, negative = inhibition is 1.1% (inactive).

For the molecule `CCOC(=O)Cc1nnc(Nc2cccc(O)c2)c2ccccc12`, the activity change, negative = inhibition is -6.58% (inactive).

Consider `CCOC(=O)c1cc(C)n(Cc2cccc(OC)c2OC)c1C`, for which the activity change, negative = inhibition was -21.6% (inactive).

Take `CC(=N\O)/C(CN(C)C)=N/O`: the activity change, negative = inhibition is 13% (inactive).

On to `O=C(c1ccc(-n2cnnn2)cc1)N1CCOCC1`, for which the activity change, negative = inhibition was -0.0644% (inactive).

The record behind these values is PubChem BioAssay (NCATS).
